In all, about 66,000 compounds went through this assay and about 960 (1.5%) showed an effect of 50% or more. This excerpt belongs to a sample that is enriched for strong results.
System: Trypanosoma brucei
Assay: Trypanosoma brucei 72 hour study
Assay type: functional, organism-based
Design: scale not given: in the data most compounds retested in dose-response had high values

SMILES: CC(C)CC(=O)N1CC(=O)c2sc(NC3CCCCC3)nc2C1
- Percent Effect (30.3 µM, […]): -18.82%

SMILES: CC1CCN(S(=O)(=O)c2cccnc2)c2ccccc2S1 (stereo not given)
- Percent Effect (30 µM, 30.03 µM): 80.08%

SMILES: CC(C)CC(=O)NC[C@H]1CC[C@H](C(c2ccccn2)N(C)C)CC1 (stereo not given in full)
- Percent Effect (30.3 µM, […]): -15.36%

SMILES: Cc1noc(C)c1CN1CCN(Cc2ccncc2)c2ncccc2C1.O=C(O)C(F)(F)F.O=C(O)C(F)(F)F.O=C(O)C(F)(F)F
- Percent Effect (30 µM, 30.03 µM): 43.91%

SMILES: Cc1nc(CN2CCCC(N(C)CCCc3ccccc3)C2)no1 (stereo not given)
- Percent Effect (30.3 µM, […]): -9.572%

SMILES: CCCc1cncnc1N1CCC(NCc2ccncc2)CC1
- Percent Effect (30 µM, 30.03 µM): -66.51%

SMILES: O=C(O)C(F)(F)F.O=C(O)C(F)(F)F.c1cncc(CN2CCn3c(Cn4cncn4)cnc3C2)c1
- Percent Effect (30.3 µM, […]): -106.7%

SMILES: CC[C@H](C)[C@H](N)C(=O)N1CC(=O)c2sc(NCc3ccccc3)nc2C1
- Percent Effect (30.3 µM, […]): 35.54%

SMILES: CCc1ccc(CN2Cc3nccn3CC(CN3CCOCC3)C2)o1.O=C(O)C(F)(F)F.O=C(O)C(F)(F)F.O=C(O)C(F)(F)F (stereo not given)
- Percent Effect (30 µM, 30.03 µM): 29.13%

SMILES: CCOC(=O)C1(Cc2ccccc2)CCCN(Cc2nccn2CC)C1 (stereo not given)
- Percent Effect (30.3 µM, […]): 95.74%

SMILES: O=C(Cc1ccsc1)NCC1OCCc2cn(CC3CC3)nc21 (stereo not given)
- Percent Effect (30 µM, 30.03 µM): 10.27%

SMILES: CC(c1cn2ncsc2n1)N1Cc2ncccc2C1=O (stereo not given)
- Percent Effect (30.3 µM, […]): 6.941%

SMILES: C/C(Cl)=C/CNC(=O)[C@H]1CC[C@]2(CC1)CN(C)C(=O)c1ccccc1O2
- Percent Effect (30.3 µM, […]): -12.03%

SMILES: Cn1cc(N2CCC3(CCCN(Cc4ccc(F)cc4)C3)C2=O)cn1.O=C(O)C(F)(F)F (stereo not given)
- Percent Effect (30 µM, 30.03 µM): 66.19%

SMILES: C1CC(N2C[C@@H]3COC[C@]3(COCC3CCOCC3)C2)C1.O=C(O)C(F)(F)F
- Percent Effect (30.3 µM, […]): -71.78%

SMILES: CSc1ccc(C(CNC(C)=O)N2CCc3sccc3C2)cc1 (stereo not given)
- Percent Effect (30.3 µM, […]): 7.525%

SMILES: O=C(O)C(F)(F)F.O=C(O)C(F)(F)F.O=C(O)C(F)(F)F.O=C(O)c1c(-c2cncnc2)ncc2c1CCN(Cc1cccnc1)C2
- Percent Effect (30.3 µM, […]): -22.43%

SMILES: CN(C)C(=O)CN1C(=O)CCC12CCN(Cc1cccs1)CC2.O=C(O)C(F)(F)F
- Percent Effect (30.3 µM, […]): -53.05%

SMILES: CC(C)N1CCCC1c1cc(CO)[nH]n1.O=CO (stereo not given)
- Percent Effect (30.3 µM, […]): -7.818%

SMILES: Cc1cc(NC(=O)c2ccc(CN3CC[C@H](O)C3)cc2)ccc1F
- Percent Effect (30.3 µM, […]): 41.32%

SMILES: CC1N(c2cnn(C)c2)C(=O)COC12CCN(c1ncccn1)CC2.O=C(O)C(F)(F)F (stereo not given)
- Percent Effect (30.3 µM, […]): -2.456%

SMILES: Cc1occc1C(=O)NCC(=O)NCCCOc1ccc(F)cc1
- Percent Effect (30 µM, 30.03 µM): -42.11%

SMILES: Cc1cnn(C2CCCN(C(=O)Cc3c(C)nn(C)c3C)C2)c1 (stereo not given)
- Percent Effect (30.3 µM, […]): -16.8%

SMILES: CN(Cc1ccco1)C1COC2(CCN(Cc3nccs3)CC2)C1.O=C(O)C(F)(F)F.O=C(O)C(F)(F)F (stereo not given)
- Percent Effect (30.3 µM, […]): -7.244%

SMILES: O=C(Nc1nccs1)NC1CCN(Cc2ccccc2)C1 (stereo not given)
- Percent Effect (30 µM, 30.03 µM): -14.85%

SMILES: Nc1nccnc1C(=O)NC1CCN(Cc2ccccc2)C1 (stereo not given)
- Percent Effect (30 µM, 30.03 µM): 52.39%

SMILES: Nc1nccnc1C(=O)NC1CCCN(Cc2c(F)cccc2F)C1 (stereo not given)
- Percent Effect (30 µM, 30.03 µM): -36.01%

SMILES: c1ccc(N2CCC(OCC3CCCCO3)CC2)nc1 (stereo not given)
- Percent Effect (30.3 µM, […]): -91.25%

SMILES: COc1cc(CNCC(O)c2ccccc2)cc2c1OCO2.Cl (stereo not given)
- Percent Effect (30.3 µM, […]): 51.8%

SMILES: COc1cc(CNCc2ccc(C(C)O)cc2)cc2c1OCO2 (stereo not given)
- Percent Effect (30 µM, 30.03 µM): 8.941%

SMILES: COc1cc(CNCCn2ccnc2)cc2c1OCO2.Cl
- Percent Effect (30.3 µM, […]): 6.439%

SMILES: Cc1cccc(COc2ccc(C(C)N)cc2)c1.Cl (stereo not given)
- Percent Effect (30 µM, 30.03 µM): 102.3%

SMILES: Cc1cccc(COc2ccc(C(C)NS(N)(=O)=O)cc2)c1 (stereo not given)
- Percent Effect (30 µM, 30.03 µM): 4.364%

SMILES: Cc1cccc(COc2ccc(C(C)NC(=O)CNC(N)=O)cc2)c1 (stereo not given)
- Percent Effect (30 µM, 30.03 µM): 6.871%

SMILES: CN1CC[C@H]2OCC[C@@H](C(=O)NCc3ccco3)[C@@H]2C1.O=C(O)C(F)(F)F
- Percent Effect (30 µM, 30.03 µM): -30.69%

SMILES: COc1ccnc(N2C[C@@H]3CC[C@H](C2)N(CC2CCC2)C3=O)n1
- Percent Effect (30 µM, 30.03 µM): 0.242%

SMILES: O=C(O)C(F)(F)F.O=C1CC[C@H]2[C@H](CCN2S(=O)(=O)C2CC2)N1CCN1CCCC1
- Percent Effect (30.3 µM, […]): -16.69%

SMILES: COc1cccc2c1ccn2CCC(=O)NCCCC(=O)O
- Percent Effect (30 µM, 30.03 µM): 53.78%

SMILES: COCC(=O)NCCn1ccc2c(OC)cccc21
- Percent Effect (30 µM, 30.03 µM): 21.63%

SMILES: COc1cccc2c1ccn2CCNC(=O)CC(C)C
- Percent Effect (30 µM, 30.03 µM): -27.5%

SMILES: CC(C)(C)c1ncc2c(n1)CN(C(=O)c1ccc(-c3nc[nH]n3)cc1)C2
- Percent Effect (30 µM, 30.03 µM): 54.09%

SMILES: CN(C)c1ccc(C(=O)N2Cc3cnc(C(C)(C)C)nc3C2)cc1
- Percent Effect (30 µM, 30.03 µM): -40.98%

SMILES: CC(C)(C)c1ncc2c(n1)CN(C(=O)c1ccncc1)C2
- Percent Effect (30 µM, 30.03 µM): -0.7468%

SMILES: O=C(C1CCOCC1)N1CCO[C@H]2[C@H](Oc3cccnc3)CC[C@@H]21.O=C(O)C(F)(F)F
- Percent Effect (30 µM, 30.03 µM): -14.62%

SMILES: CCN(CC)C(=O)CN(C)C(=O)c1ccc(-c2ccsc2)nc1C
- Percent Effect (30 µM, 30.03 µM): -62.98%

SMILES: Cc1cc(CN(C)C(=O)CC(C)C)no1
- Percent Effect (30 µM, 30.03 µM): -35.18%

SMILES: COc1ccccc1CC(=O)N(C)Cc1cc(C)on1
- Percent Effect (30 µM, 30.03 µM): -10.42%

SMILES: COc1ccccc1CC(C)CC(=O)N(C)Cc1cc(C)on1 (stereo not given)
- Percent Effect (30 µM, 30.03 µM): 72.44%

SMILES: CCc1nccn1C1CCCN(C(=O)C2=NN(C)C(=O)CC2)C1 (stereo not given)
- Percent Effect (30.3 µM, […]): -18.44%

SMILES: COc1ccc(C(C)(C)C)cc1CN1CCn2c(CO)nnc2C1.O=C(O)CC(O)(CC(=O)O)C(=O)O
- Percent Effect (30.3 µM, […]): 3.045%

SMILES: CC(=O)N1CCN([C@@H]2CC[C@@H](NC(=O)c3ccc(C)nc3)[C@H]2O)CC1
- Percent Effect (30.3 µM, […]): -14.37%

SMILES: CCN1CCN(c2ncc3c(n2)CN(c2cnn(CC)c2)C3=O)CC1
- Percent Effect (30.3 µM, […]): -16.78%

SMILES: CCOc1cc(CNc2nnn(C)n2)ccc1OCc1ccc(Cl)cc1
- Percent Effect (30.3 µM, […]): 13.85%

SMILES: CN1[C@H]2CC[C@@H]1CN(C(=O)c1ccc(-c3ccccc3)[nH]1)CC2
- Percent Effect (30.3 µM, […]): 99.15%

SMILES: CO[C@H]1CN(C(=O)c2ccc(-c3ccccc3)[nH]2)CC[C@H]1N
- Percent Effect (30.3 µM, […]): 21.81%

SMILES: O=C(c1ccc(-c2ccccc2)[nH]c1=O)N1CCN(C2CC2)CC1
- Percent Effect (30 µM, 30.03 µM): -17.15%

SMILES: CCOC(=O)CCn1cnc2onc(-c3ccc(OC)cc3)c2c1=O
- Percent Effect (30 µM, 30.03 µM): -27.94%

SMILES: Cc1nc(C2CCCN2C(=O)c2ccc3c(c2)nc(C)n3C)no1 (stereo not given)
- Percent Effect (10 µM): -28.6%
- Percent Effect (30.3 µM, […]): -7.833%

SMILES: CS(=O)(=O)CC(=O)N1C[C@H]2CCC[C@@]2(COc2ccccn2)C1.O=C(O)C(F)(F)F
- Percent Effect (30.3 µM, […]): -20.95%
